In all, about 64,000 compounds went through this assay and fewer than 10 were called active. Not all results are given here. A number with no mark means an inactive call.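 Rule for the calls: active = activation factor of at least 2 at 20 µM, relative to controls; inactive = the rest.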

For this experiment, the target named is Alkaline phosphatase, tissue-nonspecific isozyme (Homo sapiens) (UniProt P05186). Description: stimulation of alkaline phosphatase TNAP activity – biochemical, luminescent, intermediate phosphate acceptor level, primary screen (AID 813). The conditions noted are these: purified TNAP, CDP-star luminescence, 100 mM DEA, 30 min; at 20 µM; stronger effect = higher value; scale: 0 levamisole-inhibited, 1 vehicle-only enzyme.
Sequence of Alkaline phosphatase, tissue-nonspecific isozyme (Homo sapiens) (P05186 whole entry, looked up): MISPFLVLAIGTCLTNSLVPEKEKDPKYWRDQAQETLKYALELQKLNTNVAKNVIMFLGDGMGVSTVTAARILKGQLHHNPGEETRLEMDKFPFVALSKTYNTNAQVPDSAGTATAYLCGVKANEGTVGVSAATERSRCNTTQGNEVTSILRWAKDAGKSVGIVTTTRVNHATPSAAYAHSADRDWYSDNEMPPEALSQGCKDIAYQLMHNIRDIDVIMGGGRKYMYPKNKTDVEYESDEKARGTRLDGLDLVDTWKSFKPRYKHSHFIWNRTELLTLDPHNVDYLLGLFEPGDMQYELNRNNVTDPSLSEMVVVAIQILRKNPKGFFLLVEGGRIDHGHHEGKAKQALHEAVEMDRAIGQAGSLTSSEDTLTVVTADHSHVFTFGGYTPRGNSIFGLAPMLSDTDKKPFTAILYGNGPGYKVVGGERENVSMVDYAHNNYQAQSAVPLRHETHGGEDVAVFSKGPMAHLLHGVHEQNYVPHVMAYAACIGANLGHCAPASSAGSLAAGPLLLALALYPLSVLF
Take `CC(=O)NCC(=O)N(C)C(C(=O)Nc1ccc2c(c1)OCCO2)c1ccccc1` (stereo not given): the activation factor was 1. For `Cc1ccc(S(=O)(=O)NCC(=O)OCC(=O)N2CCc3ccccc32)cc1`, the activation factor was 0.8. On to `COc1ccc(C(=O)CSc2nccc(=O)[nH]2)cc1`, for which the activation factor was 1. Turning to `Cc1cc(C)nc(N2C(=O)CC(Cc3ccccc3)C2=O)n1` (stereo not given), the activation factor was 0.9. Next, `CCOC(=O)C1C(=O)OC2(CCCC2)C1C(=O)OCC` (stereo not given): 0.9. Under `CN1CCC2(CC1)NC(=O)NC2=O` stands 1; under `O=C(CSC1=Nc2ccccc2C2=NC(c3ccccc3)C(=O)N12)NCC1CCCO1` (stereo not given), 0.9. For the compound `COC(=O)c1ccccc1NC(=O)C1CCN(S(=O)(=O)c2cc(OC)ccc2OC)CC1`, the activation factor is 0.9. In the case of `CCN(CC)S(=O)(=O)c1cccc(C(=O)NCC(=O)OCC(=O)NCc2ccccc2)c1`, the activation factor was 0.9. Under `Cc1cc(N2C(=O)C(=O)/C(=C(/O)c3ccc(Cl)cc3)C2c2cccc(Br)c2)no1` (stereo not given) stands 0.8; under `O=C1c2ccccc2C(O)N1Cc1ccccc1` (stereo not given), 1; under `CCSc1ncnc2c(C#N)c3n(c12)CCCCC3`, 0.9. Next, `CC(=O)Nc1ccc(S(=O)(=O)N2CCSCC2)cc1`: 1; `CC(=O)OC(C(=O)NCCc1ccccc1)c1cccnc1` (stereo not given): 1. Under `CCCS(=O)(=O)C(=C1Nc2ccccc2N1)S(=O)(=O)CCC` stands 0.9; under `CCCOc1ccc(CN(CCO)CCO)cc1C(=O)OC`, 0.9. Take `Cc1c(-c2nn(C)c(=O)c3ccccc23)oc2ccc(F)cc2c1=O`: the activation factor was 1. Next, `N#CC1=C(N)OC2=C(C(=O)CCC2)C1C1CC=CCC1` (stereo not given): 0.9. In the case of `COc1ccc(S(=O)(=O)N2CCCC(C(=O)Nc3ccc(NC(=O)c4ccccn4)cc3)C2)cc1` (stereo not given), the activation factor was 0.8. For `CC(=O)N(CC1CCCO1)C1(C(=O)NC2CCCC2)CCCCC1` (stereo not given), the activation factor was 1. For the compound `COc1ccc(C(=O)N(CCN2CCOCC2)CC(=O)NC2CCCC2)cc1OC`, the activation factor is 0.9. Take `Cc1cccc(N)c1SC1CCCCC1O` (stereo not given): the activation factor is 0.9.

For `CCOc1cc(S(=O)(=O)NC2CC(C)(C)NC(C)(C)C2)ccc1F`, the activation factor is 0.9. Take `Cc1ncn(C23CC4CC(CC(O)(C4)C2)C3)n1`: the activation factor was 1. Consider `CCOc1cccc(-n2nnnc2-c2ccc(OC)cc2)c1`, for which the activation factor was 0.8. `CCOc1ccc(OCC)c(NC(=O)CSc2nnc(Cn3cnc4ccccc43)n2C)c1`: the activation factor was 0.9.

As to `O=C(C1CCCO1)N(Cc1ccccc1)c1ccccc1` (stereo not given), the activation factor is 0.9. Take `CCOc1cc(/C=N/O)cc(Br)c1OC`: the activation factor is 0.9. Next, `Cc1ccc(O)c(NC(=O)COc2cc(C)ccc2C)c1`: 0.9; `Nc1nonc1C(=O)NCCc1ccccc1`: 0.9. Take `Fc1cc(F)c2nc(N3CCOCC3)sc2c1`: the activation factor is 0.9. Next, `CCN(CC)CCN1C(=O)C(=O)/C(=C(/O)c2ccc(OC)c(OC)c2)C1c1ccccn1` (stereo not given): 1. Under `Cc1cccc(C2c3c(n(C)c(=O)n(C)c3=O)N=C3c4ccccc4C(=O)C32)c1` (stereo not given) stands 0.8; under `Cc1nn(-c2ccccc2)c2sc(C(=O)N(Cc3ccco3)C(C)C(=O)NC(C)(C)C)cc12` (stereo not given), 0.9. Under `COCCN1C(=O)c2oc3c(C)cc(C)cc3c(=O)c2C1c1cccc(O)c1` (stereo not given) stands 0.8; under `CC1(C)CC(=O)C2=C(C1)NCN(CCCN1CCOCC1)C2`, 0.9.

Regarding `O=C(CSc1nnc(-c2cccs2)n1Cc1ccco1)c1ccc2c(c1)OCO2`, the activation factor is 0.9. Next, `O=C1CC(Cc2ccccc2)C(=O)N1c1ccc(Cl)cn1` (stereo not given): 1; `Cc1cc(C)cc(N(CC(=O)Nc2c(C)n(C)n(-c3ccccc3)c2=O)S(C)(=O)=O)c1`: 0.9; `O=C(Nc1ccon1)c1sc2ccccc2c1Cl`: 1.

With `Cc1ccc2c(C(=O)CN3CCCC3)c(C)[nH]c2c1`, the activation factor is 0.9.

As to `O=C(Nc1c(C(=O)N2CCCCC2)cnn1-c1ccccc1)c1ccco1`, the activation factor is 1. Next, `O=C1CN(C(=O)COC(=O)C2CC(=O)N(Cc3ccco3)C2)c2ccccc2N1` (stereo not given): 0.9; `Cc1c2cn[nH]c(=O)c2c(C)n1Cc1ccc(F)cc1`: 0.9; `CSc1cccc(NC(=O)C2CCCN2S(=O)(=O)c2ccc3c(c2)CCC(=O)N3)c1` (stereo not given): 0.9. Turning to `O=C(CN1CCN(C(=O)c2cccc(F)c2)CC1)Nc1ccccc1F`, the activation factor was 1.1. Next, `CC(=NCc1ccco1)C1=C(O)c2ccccc2C1=O`: 0.9. In the case of `CC(=O)Nc1cccc2c1[n+]([O-])c(C)c(C)[n+]2[O-]`, the activation factor was 1.

As to `CCc1nc2oc3ccccc3c(=O)c2c(=O)n1Cc1ccc(OC)cc1`, the activation factor is 0.9.

For the compound `Cc1cc(Cl)c(S(=O)(=O)Nc2ccc3c(c2)OCCO3)cc1OCC(N)=O`, the activation factor was 0.9. Under `CCC(c1nnnn1Cc1ccco1)N(CCc1ccccc1)Cc1cc2cccc(C)c2[nH]c1=O` (stereo not given) stands 0.9. `CCOC(=O)c1cc2occc2n1CC(=O)NC1CCC(C)CC1` (stereo not given): the activation factor was 0.9. Next, `O=C(c1cccs1)N1CCN(Cc2ccc3c(c2)OCO3)CC1`: 1; `Cc1ccc(S(=O)(=O)N2CCC(C(=O)OCC(=O)N3CC(=O)Nc4ccccc43)CC2)cc1`: 0.9.

For the compound `CSCCC1NC2(C(=O)Nc3ccc(Cl)cc32)[C@@H]2C(=O)N(C3CCCC3)C(=O)[C@H]12` (stereo not given in full), the activation factor is 0.9. Take `COc1ccccc1C(=O)Oc1ccc(N2C(=O)CCC2=O)cc1`: the activation factor is 0.9. `O=C1C(C=NCC2CCCO2)=C(O)c2ccccc21` (stereo not given): the activation factor is 1. Next, `O=C(Cc1c(F)cccc1Cl)N1CCN(C(=O)c2ccco2)CC1`: 0.8; `CCOc1ccc(C(=O)NC2CCN(S(=O)(=O)CC)CC2)cc1`: 0.9; `Cc1ccc(C)n1-c1ccncc1`: 0.9. Under `Nc1nnc(C2CCCC2)s1` stands 0.9; under `CCOc1cc(C)c(Cl)cc1S(=O)(=O)n1nnc2ccccc21`, 0.9.

As to `CC1CN(C(=O)c2ccc3c(c2)OCO3)OC(c2ccccc2)O1` (stereo not given), the activation factor is 1. Turning to `CC(CN1CCCCC1)OC(=O)c1ccccc1Cl` (stereo not given), the activation factor is 1. Regarding `Cc1cccc(N2CC(C)Cn3c2nc2c3c(=O)n(CC(=O)OCc3ccccc3)c(=O)n2C)c1` (stereo not given), the activation factor is 0.9.

The record behind these values is PubChem BioAssay AID813 (Sanford-Burnham Center for Chemical Genomics, 2007).
